# KB-V1 cytotox = kills drug-selected multidrug resistant KB-V1 cells; AID 1347076; KB-V1 MDR cells viability, CellTiter-Glo, 72 h; Potency, µM (highest dose often 46.1 µM), hits mostly cytotoxic; 400,000 compounds, 3.4% hits; also: nearly all actives have a fitted effect of over 60% in size
#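 qHTS viability screen in drug-selected KB-V1 MDR cells: 72 h compound treatment at 37 degrees C, ATP luminescence end point.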
# HT1080 IDH1KD tx = toxicity to HT-1080 IDH1 knockdown cells (counter line). HT-1080 IDH1 knockdown viability, ATP luminescence, 48 h. Potency, µM (titrated, usually from 46.1 µM), for the others: top-dose activity, negative = toxicity, most hits filed as cytotoxic. 360,000 compounds, 2% hits. AID 686971;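 also: 0% = DMSO wells and -100% = cell-free medium wells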
#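 Luminescent ATP read-out (CellTiter-Glo, 10 min at room temperature) after 48 h compound exposure at 37 °C gave viability of IDH1-knockdown HT-1080 cells. Activity was normalised to DMSO and cell-free wells, then fitted as concentration-response curves.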
# HT1080NT lethal = kills 2HG-producing HT-1080-NT fibrosarcoma cells | Potency, µM (titrated, usually from 46.1 µM), inactives show at the top dose activity, negative = less viability, hits mostly cytotoxic | 360,000 compounds, 1.6% hits | AID 686970 | HT-1080-NT fibrosarcoma viability, CellTiter-Glo ATP luminescence, 48 h;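 also: NT is the 2HG producing partner of a matched IDH1 knockdown line; 0% = DMSO-treated cells and -100% = media-only wells without cells; nearly all actives have a fitted effect of over 55% in size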
#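 Viability by CellTiter-Glo luminescence after 48 h compound exposure at 37C of HT-1080-NT cells (750/well, RPMI, 5% FBS). % activity scaled between DMSO wells and medium-only wells, then curve-fitted and categorized by curve class.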
# KB-3-1 tox = KB-3-1 parental cell cytotoxicity. 400,000 compounds, 1.4% hits. Potency, µM (series often up to 46.1 µM), hits mostly cytotoxic. KB-3-1 viability, CellTiter-Glo ATP luminescence, 72 h; also: nearly all actives have a fitted effect of over 60% in size
#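 Cytotoxicity in the drug-sensitive parental line KB-3-1 was scored as loss of CellTiter-Glo luminescence following 72 h incubation with compound. Values come from curve fitting of normalized concentration-response data.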
# An asterisk follows results filed as active; i = inactive; ? = inconclusive; nt = no result shown; ! = a repeat was not active. A selection: hits, their analogues and other compounds. The true share with any hit is near 5.7%. Calls follow the shape of the dose curve; as a rule, active = well fitted curve in the direction sought with a large enough effect; inconclusive = small, poorly fitted or top-dose-only effect, or another doubt; inactive = no such curve, though single readings can be large; an effect the other way counts as inactive or inconclusive. Unless noted, % is scaled to controls: 0 for no effect and ±100 for the full control effect; potency is read from the fitted curve at half-maximal effect.
SMILES,KB-V1 cytotox,HT1080 IDH1KD tx,HT1080NT lethal,KB-3-1 tox
COc1cc(-c2ccc(NC(=O)CN3CCC(C)CC3)c(OC)c2)ccc1NC(=O)CN1CCC(C)CC1,16.4µM*,-30.0%,-28.1%,?
CCn1c(SCc2cccc(Br)c2)nnc1-c1nonc1NC(C)=O,i,nt,nt,i
CN(C)C(CNS(=O)(=O)c1cc([N+](=O)[O-])ccc1Cl)c1ccco1 (stereo not drawn),i,-3.7%,-0.8%,i
O=C(NCC1CCCO1)c1ccccc1OCc1ccc(Cl)cc1 (stereo not drawn),3.66µM*,2.6%,9.0%,i
CC(C)Sc1ncc(Cl)c(C(=O)Nc2nc3ccc(S(C)(=O)=O)cc3s2)n1,i,nt,nt,i
Cc1ccc2nc(C3CCCCC3)c(Cc3ccsc3)n2c1,16.4µM*,?,-29.7%,?
Cc1ccsc1C1Nc2ccc3ncccc3c2C2=C1C(=O)CC(C)(C)C2 (stereo not drawn),i,?,10µM*,i
Cc1nc2ccccc2n1CCc1nc2c3ccccc3nc(SCc3cccc(F)c3)n2n1,i,nt,nt,i
O=C(CSc1ccsc1[N+](=O)[O-])N1CCN(c2ccccc2)CC1,?,3.1%,-3.3%,5.8µM*
CC(C)(C)c1ccc(OCCCNCc2ccccc2)cc1,i,-4.4%,-8.1%,?
C(=C\c1ccncc1)/c1ccccc1,i,19.0%,24.3%,i
CCOC(=O)N1CCN(C(=O)C(CC)c2ccccc2)CC1 (stereo not drawn),11.6µM*,21.2%,13.1%,i
COc1cccc(NC(=O)CSC2=Nc3ccccc3N=C(c3ccc(F)cc3)C2)c1,i,nt,nt,i
C[C@H]1CCC[C@]2(C)C[C@H]3OC(=O)C(CN4CCCCCC4)[C@H]3C=C12 (stereo partly drawn),i,?,16.4µM*,?
Cc1ccc(NC(=O)c2ccccc2[N+](=O)[O-])nc1,i,-25.6%,-21.3%,?
O=C(CN1CCOCC1)Nc1ncc(Cc2cccc3ccccc23)s1,13µM*,0.4%,?,i
CCOC(=O)c1[nH]c2c(c1Cc1ccccc1)C(=O)CC(c1ccc(OC)cc1)C2 (stereo not drawn),i,nt,nt,i
Cc1cc(NC(=O)CCCC(=O)N(c2ccccc2)C(C(=O)NC2CCCCC2)c2cccs2)no1 (stereo not drawn),2.06µM*,2.1%,0.7%,i
Cc1cc(C)c(C)c(S(=O)(=O)N2CCC(C(=O)NCC(c3ccccc3)N(C)C)CC2)c1C (stereo not drawn),i,18.4µM*,?,i
C/C(CC(=O)Nc1ccc(OCc2ccccc2)cc1)=N\NC(=O)C(=O)Nc1ccc(C)c(Cl)c1,i,?,18.4µM*,?
Cc1[nH]c2ccccc2c1C(=O)C(=O)N1CC=C(c2ccccc2)CC1,?,20.6µM*,?,?
O=C(N/N=C\c1c(O)ccc2ccccc12)c1ccc(Cn2cccn2)o1,?,?,?,16.4µM*
COc1cc2nc(N3CCOCC3)nc(NC(C)C)c2cc1OC,nt,15.1%,-1.7%,nt
O=C(CSc1ncn[nH]1)Nc1ccccc1Sc1ccccc1,14.6µM*,?,-4.4%,i
Cc1ccc(-n2ncc3c(N4CCCCCC4)ncnc32)cc1C,i,nt,nt,i
SMILES,KB-V1 cytotox,HT1080 IDH1KD tx,HT1080NT lethal,KB-3-1 tox
CC(NC(=O)CCSCCC(=O)NC(C)c1ccccc1)c1ccccc1 (stereo not drawn),16.4µM*,?,7.2%,i
CCCCCCCCSc1nnc(CSc2nc3nc(C)cc(C)n3n2)o1,2.59µM*,12.3%,-5.1%,?
CC(OC(=O)c1ccc(-c2ccc(O)cc2)cc1)C(=O)NC1CCCCC1C (stereo not drawn),16.4µM*,-6.3%,-0.6%,?
CCN1C/C(=C/c2ccc(N3CCOCC3)cc2)C(=O)/C(=C/c2ccc(N3CCOCC3)cc2)C1,18.4µM*,20.6µM*,?,?
Cc1n(Cc2ccccc2)c2ccccc2[n+]1Cc1ccccc1,i,?,-15.6%,6.51µM*
COc1c2c(c3c(c1OC)c(=O)c1ccccc1n3C)OCO2,13µM*,-0.1%,-0.7%,i
CCN(CC)S(=O)(=O)c1ccc2c(c1)nc(CN(C)C(=O)c1cccc(Cl)c1)n2C,i,nt,nt,i
CCOC(=O)/C(C#N)=C/c1ccc(-c2ccc(C)cc2)o1,?,nt,nt,i
Nc1c(Cl)cc(/C=C2\C=Cc3ccccc32)cc1Cl,i,nt,nt,i
COc1ccc(CCNc2cc(-c3ccccc3)nc3ncnn23)cc1,2.59µM*,-13.2%,0.0%,?
COc1cc(Br)c(CN2C(=O)NC3(CCCCCC3)C2=O)cc1OC,6.51µM*,-1.8%,0.3%,i
O=C(c1ccco1)N1CCN(c2ncnc3scc(-c4ccc(F)cc4)c23)CC1,i,?,?,i
Cc1nc(NC(=O)CSc2ccc(-c3nc4ccccc4[nH]3)cn2)sc1C,i,?,13µM*,i
CCn1c(C(=O)NCc2ccccn2)cc2sccc21,14.6µM*,2.7%,18.7%,i
COc1ccccc1S(=O)(=O)c1ccccc1[N+](=O)[O-],i,0.5%,7.4%,i
Cc1nnsc1C(=O)N/N=C/c1c(F)cccc1Cl,i,16.4%,12.1%,i
CCCC1=NN(c2ccc([N+](=O)[O-])cc2)C(=O)/C1=C/N(C)C,i,4.9%,-1.4%,i
Cn1nc(-c2ccc(N3CCOCC3)c(NS(=O)(=O)c3ccc(Cl)cc3)c2)c2ccccc2c1=O,?,18.4µM*,?,?
CCOC(=O)C1CCC(CN(Cc2cccc(Br)c2)S(=O)(=O)c2ccc(C)cc2)CC1 (stereo not drawn),i,nt,nt,i
COc1cccc(NC(=O)CN(C)C(=O)Cc2ccc3c(c2)OCCO3)c1,?,19.7%,3.9%,i
Cc1ccc(NC(=O)c2ccc(N/N=C/c3cccc(O)c3)c([N+](=O)[O-])c2)cc1,?,7.31µM*,7.31µM*,?
C=CCc1c(C)nc(C)nc1N/N=C/c1ccc([N+](=O)[O-])cc1,i,9.0%,?,i
COc1ccc(-c2cnc3c(NC(C)=O)cc(-c4ccsc4)cn23)cc1OC,?,-28.3%,-23.3%,i
COc1ccc2c(c1)-c1nc(NC(=O)c3ccco3)sc1CC2,13µM*,8.9%,9.7%,i
COc1ccccc1N1CCN(C(=O)c2ccc3ncsc3c2)CC1,11.6µM*,8.2µM*,11.6µM*,5.17µM*
SMILES,KB-V1 cytotox,HT1080 IDH1KD tx,HT1080NT lethal,KB-3-1 tox
CCC(C)(C)c1ccc(OCCCC[n+]2cccc(C)c2)c(C(C)(C)CC)c1,i,4.11µM*,6.51µM*,3.26µM*
COc1cccc(Nc2nc3cc(Cl)c(Cl)cc3nc2-n2nc(C)cc2C)c1,i,nt,nt,i
COc1cc([C@@H]2c3cc4c(cc3[C@@H](O)[C@H]3COC(=O)[C@H]23)OCO4)cc(OC)c1O[Si](C)(C)C(C)(C)C,?,?,?,5.8µM*
CCOC(=O)Cc1ccc(NC(=O)N2CCc3c(sc4c3CCCC4)C2c2ccc(F)cc2)cc1 (stereo not drawn),i,nt,nt,i
COc1ccc(CCNC(=O)c2cnc3ccc(C)cn3c2=O)cc1OC,i,nt,nt,i
O=C(CN(C1CCCCC1)S(=O)(=O)c1ccccc1)NCC1CCCO1 (stereo not drawn),?,-0.8%,-0.2%,i
